From paper PMC7862700, “An all-to-all approach to the identification of sequence-specific readers for epigenetic DNA modifications on cytosine”

Experiments:
Assay in all cases: DAPPL (digital affinity profiling via proximity ligation, sequencing); 10 mM Tris-HCl pH 7.5, 50 mM NaCl, 1 mM DTT, 4% glycerol, room temperature, 30 min; GST-TFs on glutathione beads, 16-mer random dsDNA library, 0.1% formaldehyde crosslink after washing; high values mean tight binding
Conditions in all cases: protein: recombinant; tags: N-terminal GST; dsDNA, one strand shown
FLI1 = biological target: T1, FLI1 (Homo sapiens, UniProt Q01543 1-452)
T1 sequence: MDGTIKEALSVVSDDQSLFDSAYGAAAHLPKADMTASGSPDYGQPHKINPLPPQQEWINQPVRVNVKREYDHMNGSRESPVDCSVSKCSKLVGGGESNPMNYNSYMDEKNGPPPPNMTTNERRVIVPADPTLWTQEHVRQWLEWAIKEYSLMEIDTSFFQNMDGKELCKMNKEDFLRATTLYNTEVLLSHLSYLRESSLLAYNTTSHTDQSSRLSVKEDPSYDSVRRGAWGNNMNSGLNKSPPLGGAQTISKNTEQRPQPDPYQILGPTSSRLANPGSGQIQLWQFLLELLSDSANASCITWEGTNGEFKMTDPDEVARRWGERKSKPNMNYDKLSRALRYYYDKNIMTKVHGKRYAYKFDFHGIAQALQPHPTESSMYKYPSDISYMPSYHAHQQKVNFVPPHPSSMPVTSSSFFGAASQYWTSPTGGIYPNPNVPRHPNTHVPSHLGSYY
Method in brief: (§1)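 Binding signal is each hexamer's read frequency for a factor divided by its frequency in the tag-only sample. The factors were GST-fused human transcription factors from yeast, captured on glutathione beads, DNA-barcoded and pooled with that sample. Pools were incubated with 200 nmole of a random double-stranded 16-mer DNA library in Tris/NaCl/DTT/glycerol buffer at room temperature for 30 min, then washed, crosslinked with 0.1% formaldehyde, proximity-ligated with BsaI/T4 ligase (1 h, 37 °C), PCR-amplified and sequenced on an Illumina NextSeq500.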

ELK1 = biological target: T2, ELK1 (Homo sapiens, UniProt P19419 1-428)
T2 sequence: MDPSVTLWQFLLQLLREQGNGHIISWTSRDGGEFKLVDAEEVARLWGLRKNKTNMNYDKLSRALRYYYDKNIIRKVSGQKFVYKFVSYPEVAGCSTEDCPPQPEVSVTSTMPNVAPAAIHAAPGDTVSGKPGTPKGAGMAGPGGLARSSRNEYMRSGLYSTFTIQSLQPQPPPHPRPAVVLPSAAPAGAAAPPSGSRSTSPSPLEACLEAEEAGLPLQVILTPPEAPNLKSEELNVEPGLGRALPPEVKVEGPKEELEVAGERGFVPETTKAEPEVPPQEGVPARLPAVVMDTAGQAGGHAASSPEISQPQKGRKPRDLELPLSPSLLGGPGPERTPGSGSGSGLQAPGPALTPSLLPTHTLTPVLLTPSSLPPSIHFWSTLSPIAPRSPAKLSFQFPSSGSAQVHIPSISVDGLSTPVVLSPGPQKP
Method in brief: as §1

GABPA = biological target: T3, GABPA (Homo sapiens, UniProt Q06546 1-454)
T3 sequence: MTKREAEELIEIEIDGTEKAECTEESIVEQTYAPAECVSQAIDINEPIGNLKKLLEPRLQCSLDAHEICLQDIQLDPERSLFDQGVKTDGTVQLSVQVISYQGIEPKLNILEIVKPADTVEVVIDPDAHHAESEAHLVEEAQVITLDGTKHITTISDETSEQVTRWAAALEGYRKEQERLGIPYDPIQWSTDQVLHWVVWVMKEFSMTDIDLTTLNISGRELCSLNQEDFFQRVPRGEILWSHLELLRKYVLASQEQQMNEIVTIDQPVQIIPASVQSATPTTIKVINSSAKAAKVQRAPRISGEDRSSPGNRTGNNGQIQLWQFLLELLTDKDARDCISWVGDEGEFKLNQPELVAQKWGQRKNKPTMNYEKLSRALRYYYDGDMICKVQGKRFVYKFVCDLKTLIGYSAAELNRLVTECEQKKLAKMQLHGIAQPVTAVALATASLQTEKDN
Method in brief: as §1

ERG = biological target: T4, ERG (Homo sapiens, UniProt P11308 1-479)
T4 sequence: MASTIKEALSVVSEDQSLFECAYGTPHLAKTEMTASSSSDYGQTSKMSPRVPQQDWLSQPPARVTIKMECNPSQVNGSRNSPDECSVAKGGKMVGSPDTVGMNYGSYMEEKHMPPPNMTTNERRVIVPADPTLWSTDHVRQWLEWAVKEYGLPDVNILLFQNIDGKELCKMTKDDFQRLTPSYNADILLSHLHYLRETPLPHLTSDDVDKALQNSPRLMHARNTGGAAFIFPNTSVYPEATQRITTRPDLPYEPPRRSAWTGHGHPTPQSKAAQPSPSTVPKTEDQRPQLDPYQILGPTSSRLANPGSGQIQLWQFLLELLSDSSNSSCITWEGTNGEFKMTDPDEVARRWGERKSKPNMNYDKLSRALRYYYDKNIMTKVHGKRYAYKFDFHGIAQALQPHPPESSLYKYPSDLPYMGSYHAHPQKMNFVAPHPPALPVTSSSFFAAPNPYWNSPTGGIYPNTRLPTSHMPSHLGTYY
Method in brief: as §1

ELF1 = ELF1 (Homo sapiens, UniProt P32519 1-619)
Sequence of ELF1 (P32519 whole entry): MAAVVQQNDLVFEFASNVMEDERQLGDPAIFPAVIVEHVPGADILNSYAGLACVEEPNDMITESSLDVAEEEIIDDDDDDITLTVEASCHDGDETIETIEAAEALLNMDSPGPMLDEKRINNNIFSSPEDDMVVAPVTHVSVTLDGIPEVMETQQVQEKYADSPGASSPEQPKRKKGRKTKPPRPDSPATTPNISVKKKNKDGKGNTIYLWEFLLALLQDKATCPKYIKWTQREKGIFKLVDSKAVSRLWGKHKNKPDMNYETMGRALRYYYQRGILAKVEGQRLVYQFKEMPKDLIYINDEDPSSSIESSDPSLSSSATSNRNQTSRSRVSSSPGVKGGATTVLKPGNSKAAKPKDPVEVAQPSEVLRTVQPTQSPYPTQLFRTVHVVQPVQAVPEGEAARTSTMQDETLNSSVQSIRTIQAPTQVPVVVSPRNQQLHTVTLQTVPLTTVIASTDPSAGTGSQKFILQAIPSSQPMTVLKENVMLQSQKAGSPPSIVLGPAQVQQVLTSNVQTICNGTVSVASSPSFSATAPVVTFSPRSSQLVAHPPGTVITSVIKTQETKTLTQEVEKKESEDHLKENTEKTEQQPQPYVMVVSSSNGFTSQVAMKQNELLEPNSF
Method in brief: as §1

EHF = biological target: T5, EHF (Homo sapiens, UniProt Q9NZC4 1-300)
T5 sequence: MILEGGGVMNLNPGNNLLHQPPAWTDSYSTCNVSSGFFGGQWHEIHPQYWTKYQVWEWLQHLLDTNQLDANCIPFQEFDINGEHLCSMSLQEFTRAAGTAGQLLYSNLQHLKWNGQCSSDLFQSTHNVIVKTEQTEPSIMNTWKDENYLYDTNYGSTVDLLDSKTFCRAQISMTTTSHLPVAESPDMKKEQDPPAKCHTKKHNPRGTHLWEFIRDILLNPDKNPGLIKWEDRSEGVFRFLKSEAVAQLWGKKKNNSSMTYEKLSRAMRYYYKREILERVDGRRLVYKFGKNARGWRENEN
Method in brief: as §1

SPI1 = SPI1 (Homo sapiens, UniProt P17947 1-270)
Method in brief: as §1

SPIB = SPIB (Homo sapiens, UniProt Q01892 1-262)
Sequence of SPIB (Q01892 whole entry): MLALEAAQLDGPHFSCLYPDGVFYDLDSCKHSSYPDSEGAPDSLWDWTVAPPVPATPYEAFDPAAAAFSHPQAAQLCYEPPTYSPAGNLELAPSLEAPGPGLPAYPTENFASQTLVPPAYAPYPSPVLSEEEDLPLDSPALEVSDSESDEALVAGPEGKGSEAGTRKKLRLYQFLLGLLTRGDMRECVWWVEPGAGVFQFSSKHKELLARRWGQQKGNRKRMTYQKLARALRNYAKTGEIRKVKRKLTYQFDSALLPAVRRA
Method in brief: as §1

ELK3 = biological target: T6, ELK3 (Homo sapiens, UniProt P41970 1-407)
T6 sequence: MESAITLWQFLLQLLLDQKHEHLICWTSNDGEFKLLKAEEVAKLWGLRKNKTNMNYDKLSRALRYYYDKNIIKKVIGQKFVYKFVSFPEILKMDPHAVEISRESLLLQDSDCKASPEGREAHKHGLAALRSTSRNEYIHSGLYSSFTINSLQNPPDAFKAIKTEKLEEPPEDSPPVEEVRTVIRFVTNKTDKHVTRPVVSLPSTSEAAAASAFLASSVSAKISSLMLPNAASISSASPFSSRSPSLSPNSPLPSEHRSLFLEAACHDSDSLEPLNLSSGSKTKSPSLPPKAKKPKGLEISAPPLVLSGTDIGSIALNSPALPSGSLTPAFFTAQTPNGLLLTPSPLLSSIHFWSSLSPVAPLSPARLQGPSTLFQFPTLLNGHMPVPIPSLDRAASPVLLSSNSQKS
Method in brief: as §1

Row | Sequence | binding signal (FLI1) | binding signal (ELK1) | binding signal (GABPA) | binding signal (ERG) | binding signal (ELF1) | binding signal (EHF) | binding signal (SPI1) | binding signal (SPIB) | binding signal (ELK3)
1 | ATTCAC | 1.23 fold enrichment (6-mer frequency, TF over GST control) | 1.2 fold enrichment (6-mer frequency, TF over GST control) | 1.22 fold enrichment (6-mer frequency, TF over GST control) | 1.27 fold enrichment (6-mer frequency, TF over GST control) | 1.34 fold enrichment (6-mer frequency, TF over GST control) | 1.2 fold enrichment (6-mer frequency, TF over GST control) | 1.16 fold enrichment (6-mer frequency, TF over GST control) | 1.2 fold enrichment (6-mer frequency, TF over GST control) | 1.35 fold enrichment (6-mer frequency, TF over GST control)
2 | ATGTTA | 1.24 fold enrichment (6-mer frequency, TF over GST control) | 1.25 fold enrichment (6-mer frequency, TF over GST control) | 1.26 fold enrichment (6-mer frequency, TF over GST control) | 1.22 fold enrichment (6-mer frequency, TF over GST control) | 1.22 fold enrichment (6-mer frequency, TF over GST control) | 1.23 fold enrichment (6-mer frequency, TF over GST control) | 1.13 fold enrichment (6-mer frequency, TF over GST control) | 1.17 fold enrichment (6-mer frequency, TF over GST control) | 1.15 fold enrichment (6-mer frequency, TF over GST control)
3 | CGATGG | 1.36 fold enrichment (6-mer frequency, TF over GST control) | 1.4 fold enrichment (6-mer frequency, TF over GST control) | 1.36 fold enrichment (6-mer frequency, TF over GST control) | 1.34 fold enrichment (6-mer frequency, TF over GST control) | 1.32 fold enrichment (6-mer frequency, TF over GST control) | 1.24 fold enrichment (6-mer frequency, TF over GST control) | 1.41 fold enrichment (6-mer frequency, TF over GST control) | 1.58 fold enrichment (6-mer frequency, TF over GST control) | 1.4 fold enrichment (6-mer frequency, TF over GST control)
4 | CTCCTT | 1.92 fold enrichment (6-mer frequency, TF over GST control) | 1.72 fold enrichment (6-mer frequency, TF over GST control) | 1.7 fold enrichment (6-mer frequency, TF over GST control) | 1.82 fold enrichment (6-mer frequency, TF over GST control) | 1.94 fold enrichment (6-mer frequency, TF over GST control) | 1.64 fold enrichment (6-mer frequency, TF over GST control) | 1.71 fold enrichment (6-mer frequency, TF over GST control) | 1.82 fold enrichment (6-mer frequency, TF over GST control) | 1.65 fold enrichment (6-mer frequency, TF over GST control)
5 | AATACA | 1.28 fold enrichment (6-mer frequency, TF over GST control) | 1.3 fold enrichment (6-mer frequency, TF over GST control) | 1.38 fold enrichment (6-mer frequency, TF over GST control) | 1.33 fold enrichment (6-mer frequency, TF over GST control) | 1.35 fold enrichment (6-mer frequency, TF over GST control) | 1.3 fold enrichment (6-mer frequency, TF over GST control) | 1.28 fold enrichment (6-mer frequency, TF over GST control) | 1.31 fold enrichment (6-mer frequency, TF over GST control) | 1.27 fold enrichment (6-mer frequency, TF over GST control)
6 | TCTAAG | 1.22 fold enrichment (6-mer frequency, TF over GST control) | 1.19 fold enrichment (6-mer frequency, TF over GST control) | 1.3 fold enrichment (6-mer frequency, TF over GST control) | 1.2 fold enrichment (6-mer frequency, TF over GST control) | 1.29 fold enrichment (6-mer frequency, TF over GST control) | 1.28 fold enrichment (6-mer frequency, TF over GST control) | 1.17 fold enrichment (6-mer frequency, TF over GST control) | 1.28 fold enrichment (6-mer frequency, TF over GST control) | 1.22 fold enrichment (6-mer frequency, TF over GST control)
7 | ATACAT | 1.31 fold enrichment (6-mer frequency, TF over GST control) | 1.15 fold enrichment (6-mer frequency, TF over GST control) | 1.25 fold enrichment (6-mer frequency, TF over GST control) | 1.34 fold enrichment (6-mer frequency, TF over GST control) | 1.24 fold enrichment (6-mer frequency, TF over GST control) | 1.21 fold enrichment (6-mer frequency, TF over GST control) | 1.2 fold enrichment (6-mer frequency, TF over GST control) | 1.26 fold enrichment (6-mer frequency, TF over GST control) | 1.32 fold enrichment (6-mer frequency, TF over GST control)
